Out of some 220,000 compounds screened, about 16,000 (7.3%) were called active. Entries that show only a call come without a potency. Another 25% or so got no clear call; they are omitted. The sample holds actives, similar compounds and a random draw of the others, so the mix is not that of the screen. The call rests on the fitted dose curve; in most records, active means well fitted inhibition curve with a large enough effect (not every such curve was filed as active); inconclusive means small, poorly fitted or top-dose-only effect, or another doubt; inactive means no such curve, though single readings can be large or run the other way.
molecular target: Aldehyde dehydrogenase 1A1 (Homo sapiens) (UniProt P00352); experiment: qHTS Assay for Inhibitors of Aldehyde Dehydrogenase 1 (ALDH1A1); settings: Purified ALDH1A1, NADH fluorescence, propionaldehyde substrate; series mostly up to 75.3 µM
Potency means the concentration at half of the fitted maximal effect.

Sequence of Aldehyde dehydrogenase 1A1 (Homo sapiens) (P00352 whole entry, looked up): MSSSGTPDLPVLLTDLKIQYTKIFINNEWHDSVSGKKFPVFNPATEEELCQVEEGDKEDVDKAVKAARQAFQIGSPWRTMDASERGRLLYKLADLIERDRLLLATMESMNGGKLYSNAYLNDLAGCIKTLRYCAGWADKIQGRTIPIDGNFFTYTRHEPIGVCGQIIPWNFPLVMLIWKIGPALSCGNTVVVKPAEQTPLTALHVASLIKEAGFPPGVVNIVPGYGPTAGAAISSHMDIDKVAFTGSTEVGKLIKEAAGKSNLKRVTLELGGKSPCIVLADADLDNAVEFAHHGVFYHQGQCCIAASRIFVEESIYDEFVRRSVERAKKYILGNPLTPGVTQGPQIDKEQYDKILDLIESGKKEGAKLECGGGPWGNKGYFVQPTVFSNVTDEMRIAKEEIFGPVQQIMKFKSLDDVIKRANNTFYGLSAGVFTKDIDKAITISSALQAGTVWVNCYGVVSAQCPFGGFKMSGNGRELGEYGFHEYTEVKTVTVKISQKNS

SMILES	Potency	activity, negative = inhibition
CN(CC(=O)Nc1ccccc1[N+](=O)[O-])Cc1ccc(Br)cc1	inactive	
Cc1ccc(C(=O)NN(CCC#N)C2=NS(=O)(=O)c3ccccc32)cc1	inactive	
COc1ccc(C(=O)Nc2cc(C)ccc2NC(=O)COc2ccccc2)cc1	3.98 µM (active)	
CCCSc1nsc(N)n1	20 µM (active)	
Cc1cc(C(C)(C)C)cc(C)c1N	inactive	
C/C(=C\c1ccco1)C1Nc2cccc3cccc(c23)N1	10 µM (active)	
O=C(Nc1ccccc1C(F)(F)F)N1CCCC1c1cccnc1 (stereo not drawn)	inactive	
Cc1cccc(N2CCC(NCc3c(C(=O)N4CCCCC4)nc4c(C)cccn34)CC2)c1	inactive	
O=C(/C=C/c1ccc(Cl)c([N+](=O)[O-])c1)c1cccnc1	inactive	
CC1CCCCN1C(=S)NCc1ccccc1 (stereo not drawn)	inactive	
COc1cc(CNC2CCCCC2)c(Br)cc1OC1CCCC1	inactive	
O=C(NCCCN1CCOCC1)c1ccccc1NS(=O)(=O)c1ccc(Br)cc1	inactive	
CCN(CC)CCNS(=O)(=O)c1ccc(/C=C/C(=O)O)cc1	inactive	
Cc1ccc(S(=O)(=O)N(C)C)cc1NC(=O)c1ccccc1Br	inactive	
Cc1ccc(N(CCC(=O)O)S(=O)(=O)c2cccc(C(F)(F)F)c2)cc1	inactive	
Cc1cccc(N2CCN(c3ccc(C(N)=O)cc3[N+](=O)[O-])CC2)c1C	inactive	
OCC1(CCc2ccccc2)CCN(Cc2ccc3nsnc3c2)CC1	8.91 µM (active)	
Cc1cc(C)c(S(=O)(=O)NCC2CCC(C(=O)NCc3ccc4c(c3)OCO4)CC2)c(C)c1 (stereo not drawn)	28.2 µM (active)	
CCCCN(C)CCC(=O)Nc1ccc(Cl)cc1	inactive	
COc1ccccc1N1CCN(/N=C\C(Br)=C\c2ccccc2)CC1	5.62 µM (active)	
Cc1cc(C)cc(OCC(=O)O/N=C(\N)Cc2ccc([N+](=O)[O-])cc2)c1	10 µM (active)	
OCCC1CN(Cc2ccc3nsnc3c2)CCN1C1CCCCC1 (stereo not drawn)	inactive	

SMILES	Potency	activity, negative = inhibition
CCCCCCCC1=Cc2ccc(F)cc2C(C(C(=O)OC)C(=O)OC)N1C(=O)OC (stereo not drawn)	inactive	
O=[N+]([O-])c1cc(S(=O)(=O)CCCN2CCOCC2)ccc1F	inactive	
O=[N+]([O-])c1ccc(NCCCO)c(C(F)(F)F)c1	15.8 µM (active)	
CCN(CC)C(=O)C(=O)Nc1cccc(Br)c1	inactive	
CCOC(=O)c1ccc(Nc2cc(C)nc3nc(C)nn23)cc1	inactive	
COC(=O)c1cn(C(=O)c2ccc(Cl)cc2)c2ccccc12	inactive	
O=C(CSc1ccc(-c2cccs2)nn1)Nc1ccccc1F	inactive	
CS(=O)(=O)N1CCN(C(=O)Cc2ccccc2)CC1	8.91 µM (active)	
CC(C)CNC(=O)/C=C/C(=O)O	inactive	
Cn1c(CNc2nc(-c3ccccc3)cs2)nnc1SCC(=O)c1ccccc1	inactive	
CCC(=O)Nc1ccc(C(=O)N2CCN(C(=O)c3ccco3)CC2)cc1	inactive	
Cc1nnc(SCC(=O)N2CCOCC2)[nH]c1=O	inactive	
CCN(CC)CC(=O)Nc1sc2c(c1C(=O)c1ccccc1C)CCC2	inactive	
Cc1ncc([N+](=O)[O-])n1CCOC(=O)c1ccc(Br)cc1	inactive	
CC1CC(C)CN(C(=O)CSc2nnc(CSc3ncccn3)n2C)C1 (stereo not drawn)	inactive	
Cc1ccc(C(=O)NCC(=O)O)s1	inactive	
COC(=O)C1C(=O)NCC1c1ccc(C)cc1 (stereo not drawn)	inactive	
N/C(=N\OC(=O)CCc1ccccc1)c1cccnc1	inactive	
COc1ccc(/C(C)=N/NC(=O)CCC(=O)Nc2ccc(Cl)cc2Cl)c(OC)c1	inactive	
O=C(NC1CC1)c1cccc(Br)c1	inactive	
CCOC(=O)C1(CCOC)CCN(Cc2ccc(C(=O)OC)cc2)CC1	inactive	
CCC(C)NC(=O)Cn1nc(C(F)(F)F)c2c1CCC2 (stereo not drawn)	inactive	

SMILES	Potency	activity, negative = inhibition
Cc1ccc(S(=O)(=O)N2CCCC2C(=O)NCc2ccco2)cc1 (stereo not drawn)	28.2 µM (active)	
N#CC1=C(SCc2ccccc2)NC(=O)C(C#N)C12CCCC2 (stereo not drawn)	3.98 µM (active)	
O=C(CSc1nc2ccc(Nc3nc(N4CCOCC4)nc(N4CCOCC4)n3)cc2s1)NCc1ccco1	inactive	
Clc1ccc(CN2CCN(/N=C/c3cccnc3)CC2)cc1	inactive	
Cc1cc(C)n(-c2nnc(N3CCN(c4ccccc4)CC3)nn2)n1	inactive	
Cc1ccc(C(=O)NC(=S)NCc2cccnc2)cc1	inactive	
COc1cc(OC)cc(C(=O)NC(=S)N2CCN(c3ccc(C(F)(F)F)cc3[N+](=O)[O-])CC2)c1	inactive	
O=C(CCC(=O)N1CCN(S(=O)(=O)c2ccccc2)CC1)NC1CCCc2ccccc21 (stereo not drawn)	inactive	
C=CCN(CC=C)S(=O)(=O)c1ccc(C(=O)Nc2sc3c(c2C(N)=O)CCCCC3)cc1	3.16 µM (active)	
CCC(C)[C@@H](N)C(=O)O (stereo partly drawn)	inactive	
C[C@H]1Cc2c(-c3ccccc3)nc3c(c2CO1)CN(C(=O)C1CC1)CC3		8.3% [at 13.5 µM] (inactive)
Cc1ccccc1CN1C[C@@H]2C[C@@H](c3ccc4nsnc4c3)N3CCC[C@@]23C1=O	inactive	
CCOc1ccc(C(=O)NC(=S)Nc2ccc(NC(=O)C(C)C)cc2)cc1[N+](=O)[O-]	inactive	
COc1cc(C(=O)N2C(=O)c3cccc(N)c3C2=O)cc(OC)c1OC	inactive	
COC(=O)c1ccc(NCC(=O)c2ccccc2)cc1	11.2 µM (active)	
CC(Sc1nnnn1C1CCCCC1)C(=O)O (stereo not drawn)	inactive	
COCCNC(=S)Nc1cc(S(=O)(=O)N2CCOCC2)ccc1N1CCCCC1	5.01 µM (active)	
COc1cccc(CN(C)CC(=O)NCc2ccccc2Cl)c1OC	inactive	
COc1ccc(-c2nc3c(c4c2C[C@H](c2ccccc2)OC4)CN(S(=O)(=O)c2c(C)noc2C)CC3)c(C)c1	0.447 µM (active)	
O=S(=O)(c1cccc(C(F)(F)F)c1)N1CCN(c2cnccn2)CC1	inactive	
CC1Cc2ccccc2N1S(=O)(=O)c1c(N)n(C)c(=O)n(C)c1=O (stereo not drawn)	inactive	
Cc1ccc(C(=O)CNc2ccc(F)cc2)cc1	11.2 µM (active)	

SMILES	Potency	activity, negative = inhibition
O=[N+]([O-])c1ccccc1N/N=C1\CCc2ccccc21	inactive	
CNC(=O)NC(=O)CSc1nnc(-c2ccc(F)cc2)n1CC1CCCO1 (stereo not drawn)	inactive	
CN(C)C(=O)CSc1n[nH]c(-c2ccco2)n1	inactive	
CC(CC(=O)Nc1ccccc1)n1ccnc1 (stereo not drawn)	inactive	
NC(=O)COc1ccc(C23CC4CC(CC(C4)C2)C3)cc1	inactive	
CCOC(=O)c1cccc(NC(=O)CCOc2ccccc2)c1	inactive	
O=C(Nc1ccccc1C(F)(F)F)c1cc(-c2ccc(O)cc2)on1	inactive	
S=c1[nH]nc(COc2ccccc2)n1-c1ccccc1	inactive	
OCCC1CN(Cc2ccc3nsnc3c2)CCN1C1CCCC1 (stereo not drawn)	inactive	
Cc1cccc(N(C(=O)Cc2cccs2)C(C(=O)NCc2ccco2)c2ccncc2)c1 (stereo not drawn)	inactive	
COc1ccc(CN(Cc2ccc(OC)cc2)C(=O)c2cccs2)cc1	8.91 µM (active)	
N#Cc1ccc(CSc2nnc(-c3ccccn3)n2-c2ccc(Cl)cc2)cc1	inactive	
CCOC(=O)N1CCN(C(=O)Cn2cnc3ccccc3c2=O)CC1	inactive	
C[C@@]12CCC(=O)C=C1CC[C@H]1C2[C@@H](O)C[C@]2(C)[C@@H]1CC[C@@]2(O)C(=O)COC(=O)C1CCCC1 (stereo partly drawn)		-0.294% [at 13.5 µM] (inactive)
COC(=O)c1ccc(NC(=O)CSc2nnc(CNc3ccc(OC)cc3)n2C)cc1	28.2 µM (active)	
Cc1nn(C)c(Oc2ccccc2)c1[N+](=O)[O-]	inactive	
O=C(O)c1ccc2c(c1)C(=O)N(NC(=O)c1ccc(O)cc1)C2=O	inactive	
O=c1oc(-c2ccco2)nc2sc3c(c12)CCCCC3	inactive	
CCOc1ccc(C2C(C(=O)O)c3ccccc3C(=O)N2CCN2CCOCC2)cc1 (stereo not drawn)	inactive	
Cc1ccc(S(=O)(=O)NCCSC(C)(C)C)cc1	17.8 µM (active)	
COc1cc(C)c(Cl)cc1S(=O)(=O)n1ccnc1	inactive	
CCC(C)(C)NC(=O)CN(C(=O)C(=O)Nc1ccc2c(c1)OCCO2)C(C)(C)CC	inactive	

SMILES	Potency	activity, negative = inhibition
COc1ccccc1CNS(=O)(=O)c1ccc(C)cc1	inactive	
N/C(=N\OC(=O)COc1ccc([N+](=O)[O-])cc1)c1ccc(Br)cc1	inactive	
COC(=O)c1ccc(COC(=O)c2cnccn2)cc1	inactive	
COC(=O)CCCC1=CC2=CC(=O)C(C)(OC(=O)c3cccs3)C(=O)C2=CN1c1ccc(CO)cc1 (stereo not drawn)		3.06% [at 13.5 µM] (inactive)
CN1CCN(C2=NCCO2)CC1	inactive	
O=C1C=CC(=O)N1c1ccc(N2CCCCC2)cc1	0.251 µM (active)	
S=c1[nH]nc(CSCc2ccc(Cl)cc2Cl)n1-c1ccccc1	3.55 µM (active)	
Cc1onc(C(=O)NN)c1-c1csc(COc2ccccc2)n1	inactive	
CC(=O)Nc1ccccc1NC(=O)c1cc(C)cc(C)c1	inactive	
C=CCNc1scc(-c2ccccc2)[n+]1CC=C	inactive	
COC(OC)c1ccnc(SCc2ccccc2Cl)n1	inactive	
Cc1ccc(SC(CC(=O)c2ccc(C(C)(C)C)cc2)C(=O)O)cc1 (stereo not drawn)	0.199 µM (active)	
COc1ccccc1N(CC(=O)Nc1ccc(C(F)(F)F)cc1)S(C)(=O)=O	inactive	
CC(Oc1ccccc1)C(=O)NN1Cc2ccccc2C1=N (stereo not drawn)	inactive	
CCOC(=O)Cn1c(N)c(C(=O)OC)sc1=S	inactive	
CC(C)(C)NCC(O)COc1cccc2[nH]c(=O)[nH]c12 (stereo not drawn)	inactive	
COc1ccc(C(=O)NC2CCN(C(=S)Nc3ccccc3)CC2)cc1	inactive	
CN(C)S(=O)(=O)c1ccc(NC(=O)COC(=O)c2n[nH]c3ccccc23)cc1	inactive	
c1ccc(CN2CCC(N=C3NN=C(c4ccc5c(c4)OCCO5)CS3)CC2)cc1	inactive	
CCC1S/C(=N/N=C/c2ccco2)NC1=O (stereo not drawn)	inactive	

Source: PubChem BioAssay AID1030 (National Center for Advancing Translational Sciences (NCATS), 2008)
